SENP8 block-1: SENP8 protease inhibitors, primary screen, biochemical, luminescence. inhibition, % at 10 µM. Sentrin-specific protease 8 (Homo sapiens), Q96LD8. 330,000 tested, 1.2% active. purified SENP8, Z-RLRGG-aminoluciferin cleavage. AID 2540, 2010; in the data active = inhibition above about 50%
Target sequence (Q96LD8 whole entry, looked up): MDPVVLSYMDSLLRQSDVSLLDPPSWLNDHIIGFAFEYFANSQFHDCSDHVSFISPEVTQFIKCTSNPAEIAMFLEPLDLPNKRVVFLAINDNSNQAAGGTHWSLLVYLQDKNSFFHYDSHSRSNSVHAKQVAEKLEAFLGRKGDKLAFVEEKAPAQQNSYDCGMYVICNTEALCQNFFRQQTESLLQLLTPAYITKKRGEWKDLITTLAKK
SENP8 block-2: human SENP8 protease inhibitors, primary screen, biochemical, fluorescence, Nedd8 protein substrate, uHTS | Sentrin-specific protease 8 (Homo sapiens), Q96LD8 | recombinant SENP8 | inhibition, % at 20 µM | 360,000 tested, 0.64% active; in the data active = inhibition mostly above about 40%, no sharp cut-off; inactive = mostly below about 27%
SENP7 block: SENP7 protease inhibitors, primary screen, biochemical, luminescence, uHTS; 330,000 tested, 1.5% active; Sentrin-specific protease 7 (Homo sapiens), Q9BQF6; inhibition, % at 5 µM; recombinant SENP7, Z-RLRGG-aminoluciferin luminescence, 40 min;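 active = inhibition above about 50% at the single test dose, limit read from the data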
Target sequence (Q9BQF6 706-1050 limits assumed): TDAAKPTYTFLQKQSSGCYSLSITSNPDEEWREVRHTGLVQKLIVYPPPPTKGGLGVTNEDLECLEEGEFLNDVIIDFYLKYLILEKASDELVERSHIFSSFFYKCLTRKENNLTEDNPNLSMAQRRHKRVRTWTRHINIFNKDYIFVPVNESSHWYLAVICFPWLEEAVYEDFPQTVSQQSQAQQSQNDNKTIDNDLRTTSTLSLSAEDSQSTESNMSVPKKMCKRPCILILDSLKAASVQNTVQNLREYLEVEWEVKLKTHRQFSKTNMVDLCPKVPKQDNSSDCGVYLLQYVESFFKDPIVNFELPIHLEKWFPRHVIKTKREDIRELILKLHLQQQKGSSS
SENP6 inh: SENP6 protease inhibitors, primary screen, biochemical, luminescence, uHTS; Sentrin-specific protease 6 (Homo sapiens), Q9GZR1; AID 2599, 2010; Recombinant SENP6 catalytic domain, aminoluciferin luminescence; 330,000 tested, 1.8% active; inhibition, % at 10 µM;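 active = inhibition above about 50% at the single tested dose, limit read from the data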
TRAIL sens C8: viability loss with TRAIL in NB7+C8 cells, primary screen, TRAIL sensitizer project, cell-based, ATPlite luminescence. inhibition (viability loss, TRAIL sensitization), % at 10 µM. 360,000 tested, 1% active. AID 624354, 2012;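 active = compounds causing at least 50% loss of cell viability in the single-dose screen, relative to plate controls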
PPC-1+TRAIL kill: compounds killing PPC-1 cancer cells with TRAIL present, primary screen, TRAIL potentiator project, ATPLite luminescence, uHTS; PPC-1 cells + TRAIL, ATPLite viability luminescence; cell killing (% activity), % at 4 µM or 5 µM; 220,000 tested, 0.41% active; AID 1443, 2008;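 active = cell killing above 50% in the first pass at 4 µM, then a duplicate retest at 5 µM averaging 50% or more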
Of the large screens only hits and unclear results are named; the others gave an inactive call. Most compounds without a hit are left out; they make up all but 3% or so of the library.

CC(=NNC(=O)c1ccccc1N)c1ccccc1O	TRAIL sens C8 54 (no result: SENP8 block-1, SENP7 block, SENP6 inh, PPC-1+TRAIL kill)
O=C(Nc1cccc2ccccc12)/C(Cl)=C/c1ccccc1	none
CC[n+]1c(/C=C/N(C)c2ccccc2)n(-c2ccccc2)c2ccc(-c3nc4ccccc4s3)cc21	TRAIL sens C8 91.1 (no result: PPC-1+TRAIL kill)
Cc1ccc(NC(=O)c2nc(S(=O)(=O)Cc3ccccc3C)ncc2Cl)cc1C	TRAIL sens C8 58 (no result: PPC-1+TRAIL kill)
CC(C)(C)CC(=O)Nc1nn[nH]n1	none
CC(C)c1nnc(NC(=O)c2nc(S(=O)(=O)Cc3ccccc3)ncc2Cl)s1	TRAIL sens C8 94.2 (no result: PPC-1+TRAIL kill)
CCOC(=O)C/C(N)=N/N(C)c1ncc(C(F)(F)F)cc1Cl	none
Cc1ccc(S(=O)(=O)N2CCN(C(=O)N3CCOCC3)C2C(C)C)cc1 (configuration not stated)	none
CCOC(=O)CSc1nc2cc(OC)ccc2cc1C#N	TRAIL sens C8 67.0
CSc1nnc(-c2ccccc2)o1	none
CCC(C)c1ccc(NC(=S)N2CCN(C(=O)C3CCCO3)CC2)cc1 (configuration not stated)	none (no result: PPC-1+TRAIL kill)
Cc1nc(SCC(=O)N2CCN(c3ccccn3)CC2)c(C#N)c(C)c1C	none (no result: PPC-1+TRAIL kill)
O=C(NCC(O)c1ccccc1)c1cccs1 (configuration not stated)	none (no result: PPC-1+TRAIL kill)
CCOC(=O)C1CCN(C(=O)c2c(C)oc3c2C(=O)c2ccccc2C3=O)CC1	SENP8 block-2 60.1, TRAIL sens C8 52.1
CCOc1nc(N2CCOCC2)nc(C)c1[N+](=O)[O-]	none
Cc1sc(N)nc1-c1c(C)n(C)c2ccccc12	none (no result: PPC-1+TRAIL kill)
O=C(CSc1nnc(SCc2ccccc2Cl)s1)N/N=C/c1ccc(C(=O)O)cc1	SENP8 block-1 83.0, SENP6 inh 93.3
O=c1c2ccccc2c(C=Nc2cccc(S(=O)(=O)NC3=NCCCCC3)c2)c(O)n1Cc1ccccc1	SENP6 inh 53
CCn1c(C)nc2cc(C(=O)N/N=C/c3cccc(O)c3O)ccc21	TRAIL sens C8 52
O=C(O)c1cccc(N2C(=O)c3ccc(Oc4ccc(Cl)cc4)cc3C2=O)c1	none
CN(C)c1ccc(NC(=O)CSc2nnc(-c3ccco3)c(-c3ccco3)n2)cc1	SENP8 block-2 46 (no result: PPC-1+TRAIL kill)
COc1cccc2sc(N(CCCN(C)C)C(=O)c3ccc(S(=O)(=O)N4CCc5ccccc5C4)cc3)nc12	TRAIL sens C8 83 (no result: PPC-1+TRAIL kill)
CCCn1c(C(CO)Nc2nc(C)cs2)nc2ccccc21 (configuration not stated)	none (no result: PPC-1+TRAIL kill)
COc1ccc(/C(N)=N/OC(=O)c2cc(-c3ccccc3)nc3ccccc23)cc1	none
CCC(=O)Nc1cccc(-c2nc3ccc(C)cc3o2)c1	none (no result: PPC-1+TRAIL kill)
COc1cccc(/C=N/NC(=O)CNC(=O)/C=C\c2ccccc2)c1O	none (no result: PPC-1+TRAIL kill)
C/C(=N/Nc1ccc(C(=O)c2c(C)cc3ccccn23)cc1[N+](=O)[O-])c1ccc(O)cc1	SENP8 block-2 50 (no result: SENP8 block-1, SENP7 block, SENP6 inh, PPC-1+TRAIL kill)
COc1ccc(NS(=O)(=O)c2cn(C)cn2)c(OC)c1	none (no result: PPC-1+TRAIL kill)
CC(=O)Nc1cc2c(cc1[N+](=O)[O-])-c1ccccc1C2O (configuration not stated)	SENP8 block-2 41 (no result: SENP8 block-1, SENP7 block, SENP6 inh, PPC-1+TRAIL kill)
O=C(Nc1ccc(NC(=O)c2ccccc2F)cn1)c1ccco1	TRAIL sens C8 54 (no result: PPC-1+TRAIL kill)
O=[N+]([O-])c1cccc(COc2ccccc2CN2CCCC2)c1	none (no result: SENP8 block-1, SENP7 block, SENP6 inh, PPC-1+TRAIL kill)
Cc1cc(C)c2sc(N(CCCN(C)C)C(=O)c3ccc(S(=O)(=O)N4CCc5ccccc5C4)cc3)nc2c1	TRAIL sens C8 92 (no result: PPC-1+TRAIL kill)
CCNC(=S)Nc1ccc(N2CCCCC2)cc1	none
COC(=O)C(C)Oc1ccc2cc(-c3ccccc3)c(=O)oc2c1 (configuration not stated)	none (no result: PPC-1+TRAIL kill)
CC(C)=C(C#N)c1nc2ccccc2s1	none
CCOc1ccc(NC(=O)CSc2nc3ccccc3nc2N2CC(C)OC(C)C2)cc1 (configuration not stated)	none (no result: PPC-1+TRAIL kill)
O=[N+]([O-])c1cc(Cl)cc(/C=N/Nc2nc3ccccc3s2)c1O	SENP6 inh 54.4
Cc1cccc(NC(=O)CNC(=O)Cn2ncc(Cl)c(Cl)c2=O)c1C	TRAIL sens C8 74 (no result: PPC-1+TRAIL kill)
O=C1CCNc2cc3ccccc3cc21	PPC-1+TRAIL kill 52.4
Cn1c(Cc2ccccc2)nnc1SCC(=O)Nc1ccccc1	none
CC(C)c1ccc(/C=C/c2ccc(=O)n(C)n2)cc1	SENP8 block-1 69.4, SENP7 block 84.5, SENP6 inh 83.7, TRAIL sens C8 62.3
CCOC(=O)c1sc(NC(=O)c2cc(-c3ccccc3C)nc3ccccc23)c(C#N)c1C	TRAIL sens C8 61
CC1=CN2C(=N)/C(=C/c3ccc(C)o3)C(=O)N=C2S1	TRAIL sens C8 53.5
CCN(Cc1ccccc1)S(=O)(=O)c1ccc(C(=O)N(CCCN(C)C)c2nc3cc(C)cc(C)c3s2)cc1	TRAIL sens C8 75 (no result: PPC-1+TRAIL kill)
COc1ccc(/C=N/Nc2nc3ccccc3c(=O)n2-c2ccccc2)cc1OC	TRAIL sens C8 52.6
CN(c1ccccc1)S(=O)(=O)c1ccc(NC(=O)c2nc(S(C)(=O)=O)ncc2Cl)cc1	TRAIL sens C8 93 (no result: PPC-1+TRAIL kill)
Cc1cccc(C)c1NC(=O)C(c1cc2ccccc2o1)N1CCC(c2ccccc2)CC1 (configuration not stated)	none (no result: SENP8 block-1, SENP7 block, SENP6 inh, PPC-1+TRAIL kill)
COCCNC(=O)c1cc(-c2ccc(-c3ccccc3)cc2)nc2ccccc12	TRAIL sens C8 56.4 (no result: PPC-1+TRAIL kill)
Cc1ccc2nc(NC(=O)c3ccc(-c4nc5ccccc5s4)s3)sc2c1	TRAIL sens C8 67
CN1CCN(c2ccc(-c3cccc(NC(=O)COc4ccc(Cl)cc4)c3)nn2)CC1	TRAIL sens C8 62.3 (no result: PPC-1+TRAIL kill)
CCOC(=O)C(C)Sc1nc(-c2cccs2)ccc1C#N (configuration not stated)	none
COn1c(SCc2ccc(C)cc2C)nc2ccccc2c1=O	TRAIL sens C8 57.5
COc1ccccc1Cc1c(-c2ccco2)nc2cc(C)c(Br)c(C)n12	none (no result: SENP8 block-1, SENP7 block, SENP6 inh, PPC-1+TRAIL kill)

Assay outcomes (PubChem BioAssay)
